# Lassa entry inh: blocks Lassa virus binding to or entry into cells; 1.2% of 300,000 active; Lassa virus pseudotype entry inhibition, cell reporter; Potency, µM (doses to about 37.9 µM), for the others: top-dose activity change, negative = inhibition, actives largely listed as inhibitors; AID 540256; calls by dose curve; tested in HEK293 cells; further: potency means the concentration at half of the fitted maximal effect; nearly all actives have a fitted effect of over 50% in size
# Pf growth 48h: P. falciparum growth inhibition at 48 hours (one generation); Potency, µM (series often up to 28.7 µM), for inactives: top-dose activity change, negative = inhibition, actives largely listed as inhibitors; P. falciparum luciferase growth in erythrocytes, 48 h; 5.9% of 310,000 active; further: potency means the concentration at half of the fitted maximal effect
#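 Growth was read as firefly luciferase luminescence after a 48 h, 37 C, 5% CO2 exposure of compounds to reporter-bearing P. falciparum cultures (0.1% parasitemia, 2% hematocrit final) in Albumax-supplemented RPMI 1640.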
# HCV inhibitor: HCV inhibition; Potency, µM (series often up to 41.8 µM), inactives show at the highest dose activity change, negative = inhibition, usual class: inhibitors; Huh7.5.1 HCVcc-Cre infection, luciferase reporter, 44 h; 3.4% of 340,000 active; further: potency means the concentration at half of the fitted maximal effect
#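 Cells (1,000/well) were plated 4 h before compound, then infected with HCVcc-Cre virus (~0.5 moi). After 44 h further culture, infection was read as luciferase luminescence following a 15 min substrate incubation at room temperature.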
# Pf growth 96h: P. falciparum growth inhibition at 96 hours; P. falciparum luciferase reporter growth, 96 h; Potency, µM (doses to about 28.7 µM), for the others: top-dose activity change, negative = inhibition, hits mostly inhibitors; 6.9% of 320,000 active; further: potency means the concentration at half of the fitted maximal effect
#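 P. falciparum expressing integrated firefly luciferase, in erythrocytes at 2% hematocrit, 0.05% parasitemia, incubated with compounds 96 h at 37 C, 5% CO2. Growth inhibition read as loss of luminescence; two-generation exposure targets delayed-death apicoplast inhibitors.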
# HCMV antiviral: blocks human cytomegalovirus replication | HFF cells, HCMV-luciferase reporter, 72 h; stronger effect = lower value | activity change, negative = inhibition, % at 57.5 µM | 4.5% of 410,000 active | AID 1259415; in the data active means activity change below about -60%; inconclusive means no clear call, values can overlap the other calls; inactive means above about -39%
#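 HFF cells seeded 16 h at 37C, treated with compounds, infected with luciferase-reporter HCMV at MOI 1 PFU/cell; luciferase read at 72 h post infection, normalized to buffer-only and Salinomycin controls.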
# Marburg entry inh: Marburg virus entry inhibition. Marburg virus pseudotyped entry inhibition, cell reporter. Potency, µM (series often up to 37.8 µM), for inactives: top-dose activity change, negative = inhibition, actives largely listed as inhibitors. 1.8% of 300,000 active; calls by dose curve; tested in HEK293 cells; further: potency means the concentration at half of the fitted maximal effect
# The depositor's hits bear a star; i = inactive; ? = inconclusive; / = no result given; [ ] = remark or other dose. Compounds with a hit are over-represented: about 14% of the library has one in this group of screens. Unless noted, the call rests on the fitted dose curve; in most records, active means well fitted inhibition curve with a large enough effect; inconclusive means small, poorly fitted or top-dose-only effect, or another doubt; inactive means no such curve, though single readings can be large or run the other way. On the % scale 0 is the no-effect control and ±100 the full control effect.
SMILES,Lassa entry inh,Pf growth 48h,HCV inhibitor,Pf growth 96h,HCMV antiviral,Marburg entry inh
CCc1ccccc1NC(=S)N=Nc1c(O)n(C)c2ccc(S(=O)(=O)N3CCOCC3)cc12,?,3.3µM*,-27%,1.9µM*,-34,?
CCc1ccc(NC(=O)CCC(=O)N2CCSc3ccccc32)cc1,/,-4%,-23%,-12%,-17,/
COc1ccc(N=C2NN=C(c3c(C)[nH]c4ccccc34)CS2)cc1,?,?,?,?,?,11µM*
COc1cccc(-c2ccc3c(c2)O[C@@H](CN(C)C(=O)C2CCOCC2)[C@H](C)CN([C@H](C)CO)S3(=O)=O)c1,/,/,/,/,-7,/
COC(=O)c1cc(=O)c2c(C)nc(C(Cl)(Cl)Cl)nc2[nH]1,-1%,355%,8%,126%,-100*,28%[46.1 µM]
CCC(C(=O)OC)n1nnc2sc(-c3ccccc3)cc2c1=O (stereo not drawn),1%[46.1 µM],/,/,/,-29,11%[46.1 µM]
CCOc1cccc(C(=O)N2CCCCC2c2cccnc2)c1 (stereo not drawn),10%,9.3µM*,3%,53%,30,-7%
COc1ccc(-n2c(SC3CCOC3=O)nc3ccccc32)cc1 (stereo not drawn),-2%,-11%,2%,?,22,?
CC(C)(C)OC(=O)NCc1ccc(CNC(=O)c2nc[nH]c2C(=O)NCc2ccccc2)cc1,/,10µM*,?,2.9µM*,0,/
COc1cccc(-c2ccc3c(N)c(C(=O)c4ccc(Cl)cc4)sc3n2)c1,?,/,/,/,-39,?
COC(=O)NC(NC(=S)Nc1ccccc1OC)C(Cl)(Cl)Cl (stereo not drawn),-4%,?,-3%,?,13,8%
O=C(c1[nH]c2ccccc2c1Sc1ccc(Cl)cc1)N1CCCCC1,26%[46.1 µM],/,/,/,31,-1%[46.1 µM]
CCc1ccccc1NC(=O)Nc1ccc(F)cc1,?,0%,-9%,?,0,-24%[46.1 µM]
O=C(NC1CCCCC1)C(c1cccs1)N(Cc1cccs1)C(=O)c1ccco1 (stereo not drawn),-10%,15µM*,2%,/,?,?
CN1CCN(C(CNC(=O)C(=O)Nc2ccccc2C#N)c2ccc3c(c2)OCO3)CC1 (stereo not drawn),-3%[46.1 µM],/,/,/,-11,/
COc1ccc(C(=O)Nc2ccccc2C(=O)NC(Cc2ccc(O)cc2)C(=O)NNC(=O)c2ccc(C)cc2)cc1 (stereo not drawn),-6%,?,-24%,?,25,11%
COc1cc2nc3c4ccccc4n(CC#N)c3nc2cc1OC,/,8%,/,23%,19,/
Cc1ccc(Cl)cc1N1CCN(C(=O)c2noc3c2CCCC3)CC1,-12%[46.1 µM],/,/,/,48,/
CCN(CC)S(=O)(=O)c1ccc(NC(=O)c2ccc3c(=O)n4c(nc3c2)CCCCC4)cc1,?,/,/,/,-93*,?
O=C(NCCCn1ccnc1)c1cn(-c2ccccc2)nc1-c1ccccc1,7%,0%,-14%,-3%,19,-2%
CC1(C)Cc2c(cnn2-c2ccccc2)C(NC(=O)c2ccoc2)C1 (stereo not drawn),11%,10µM*,-6%,?,-35,-2%
O=c1[nH]c(=O)n(-c2cccc3ccccc23)c(O)c1C=NCc1ccc2c(c1)OCO2,15%,/,7%,-3%,-108*,21%
CCCS(=O)(=O)n1nc(-c2ccc(OC)cc2)cc1N,/,/,-7%,10µM*,-25,/
Cc1ccn(-c2n[nH]c(C)c2[N+](=O)[O-])n1,10%,6%,4%,33%,-14,?
CCc1ccccc1NC(=O)C(CC)Sc1nc2cc3c(cc2c(=O)n1Cc1ccco1)OCO3 (stereo not drawn),?,15%,?,i,-94*,?
SMILES,Lassa entry inh,Pf growth 48h,HCV inhibitor,Pf growth 96h,HCMV antiviral,Marburg entry inh
Cc1ccc(Cl)cc1NC(=S)N1CCC(c2ccccc2)C1 (stereo not drawn),?,12µM*,1%,?,?,?
O=C1C[C@H](c2ccccc2)n2nc(N3C(=O)c4ccccc4C3=O)nc2N1,/,/,/,/,/,3%
COC(=O)c1c(N)nc(C)n1-c1ccc(OC)cc1,0%,4%,8%,0%,-35,11%
O=C(CN1C(=O)/C(=C/c2ccccc2F)Oc2ccccc21)N1CCN(c2ccccn2)CC1,12%,18%,-7%,6%,-20,?
COc1ccc(NC(=O)c2ccc(C)o2)c([N+](=O)[O-])c1,6%,129%,6%,30%,-12,1%
Cc1cccc(C)c1NC(=O)CN1C(=O)c2ccccc2Sc2ncccc21,-11%[46.1 µM],/,/,/,-25,/
